This is a sample that favours compounds with a hit; in the whole collection about 4.1% have one here.
CSC inhib: blocks cancer stem cells | cancer stem cell-like cells viability, luminescence | inhibition, % at 7.5 µM | 300,000 tested, 1.1% active; in the data active = inhibition above about 75%; tested in HMLE shEcad cells
Bfl-1 A1 inh: inhibitors of the anti-apoptotic protein A1, read as caspase activation; MEF A1-2A-BIM cells, Caspase-Glo 3/7 luminescence, 3 h; percent of clofoctol response, vehicle zero; caspase activation, % (test concentration not listed); 330,000 tested, 0.066% active;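 active = over half of replicate activation scores above 10%, or exactly half above 10 with the replicate mean above 10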
aSyn UTR inh: MLPCN primary screen, SNCA 5' untranslated region; AID 1813; alpha-synuclein 5'UTR reporter, inhibitor activity; 300,000 tested, 0.82% active; inhibition, % (tested at 7.5 µM); in the data active = inhibition above about 60%;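 note: H4 neuroglioblastoma cells stably carrying SNCA 5'UTR luciferase fusion; 0% = DMSO wells and 100% = positive control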
Beta cell apopt: beta cell apoptosis inhibition. INS-1E cytokine-induced death, ATP luminescence, 48 h; percent of positive-control rescue, neutral wells zero. protection from apoptosis, % (no concentration beside the values). 300,000 tested, 0.8% active. AID 435005;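 active = Every replicate reaches about 75%, or at least half do and their mean reaches it too, limit read from the data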;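 note: 0% = cytokine-treated negative control wells and 100% = positive control rescue; higher means more ATP so stronger rescue from cytokine killing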
Mdm2-MdmX inh: human Mdm2/MdmX binding inhibition; 330,000 tested, 3% active; inhibition, % at 8 µM; SaOS-2 split-luciferase Mdm2/MdmX complementation, luminescence; O15151+Q00987; AID 485346;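 active = inhibition of at least 50% at 8 µM in the primary screen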
Mdm2-MdmX conf: confirmation of human Mdm2/MdmX interaction inhibitors | Mdm2-MdmX binding, luminescent assay | 10,000 tested, 55% active | inhibition, % at 8 µM | shares compounds with Mdm2-MdmX inh | AID 489028; in the data active = inhibition above about 40%
Full FLuc ctr: full-length luciferase inhibition in Mdm2/MdmX counter-screen | SaOS-2 full-length luciferase counterscreen, luminescence | 6,200 tested, 77% active | inhibition, % at 8 µM | AID 504607 | shares compounds with Mdm2-MdmX inh;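 active = mean inhibition at 8 µM reaching about 37%, which flags the compound as non-specific, limit read from the data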;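 note: p53-null SaOS-2 cells with luciferase driven by a doxycycline-inducible promoter; compound on cells about two nights before reading with doxycycline added after day one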
An asterisk follows results filed as active.

For CCCN(c1ccccc1F)S(=O)(=O)c1cc(-c2cc(C)no2)ccc1OC the results were CSC inhib 2, Bfl-1 A1 inh inconclusive, aSyn UTR inh -7, Beta cell apopt -4 and Mdm2-MdmX inh 28.
Screening CN(C)CCCN(C(=O)C1COc2ccccc2O1)c1nc2cc3c(cc2s1)OCO3 (stereo not drawn) returned CSC inhib -9, Bfl-1 A1 inh 0, aSyn UTR inh -1, Beta cell apopt -5 and Mdm2-MdmX inh 16.
CCN(CC)c1ccc(-c2sc(Nc3ccccc3)n[n+]2-c2ccc(F)cc2)cc1 was read as CSC inhib 2, Bfl-1 A1 inh 1, aSyn UTR inh -55, Beta cell apopt 32 and Mdm2-MdmX inh 29.
Screening O=C(COc1ccc(F)cc1)Nc1nc2c(s1)CCCC2 returned CSC inhib 11, Bfl-1 A1 inh -1, aSyn UTR inh -92, Beta cell apopt 1 and Mdm2-MdmX inh -18.
For CC(=O)N1CC(C(=O)Nc2ccc3c(c2)OCO3)Oc2ccccc21 (stereo not drawn) the results were CSC inhib 25, Bfl-1 A1 inh 0, Beta cell apopt 1 and Mdm2-MdmX inh 18.
For Cc1csc(Nc2nc(N)c(C(=O)Nc3cc(Cl)ccc3F)o2)n1 the results were CSC inhib 14, Bfl-1 A1 inh 0, aSyn UTR inh -53, Beta cell apopt 22, Mdm2-MdmX inh 55* and Mdm2-MdmX conf 9.
`CCCCCCCCCCC[N+](C)(C)CC/C=C1/c2ccccc2Sc2ccc(Cl)cc21` gave CSC inhib 59, Bfl-1 A1 inh inconclusive, aSyn UTR inh 15, Beta cell apopt 98*, Mdm2-MdmX inh 78*, Mdm2-MdmX conf 69* and Full FLuc ctr 29.
`Cc1nc(Nc2cccc(C(F)(F)F)c2)nc2c1C(=O)CC(C)C2` (stereo not drawn) gave CSC inhib -4, Bfl-1 A1 inh 1, Beta cell apopt 8, Mdm2-MdmX inh 54* and Mdm2-MdmX conf 12.
Cc1ccc(CNC(=O)C2CCC(=O)N2C(C)C)cc1 (stereo not drawn) was read as CSC inhib -18, Bfl-1 A1 inh 0, aSyn UTR inh -3, Beta cell apopt -10 and Mdm2-MdmX inh 4.
COc1ccc2[nH]c3c(c2c1)CCN1C(=O)C(CC(=O)NC(C)(C)C)C[C@H](C(=O)N(C(C)C)C(C)C)[C@@]31C (stereo partly drawn) was read as Mdm2-MdmX inh 20.
O=C(/C=C/c1cc([N+](=O)[O-])ccc1OC(F)F)Nc1ccc(OC(F)F)cc1 was read as CSC inhib 3, Bfl-1 A1 inh -1, aSyn UTR inh -10, Beta cell apopt 8 and Mdm2-MdmX inh 10.
`O=S(=O)(c1ccc(S(=O)(=O)N2CCCC2)cc1)N1CCCCCC1` gave CSC inhib 11, Bfl-1 A1 inh 2, aSyn UTR inh -8 and Mdm2-MdmX inh -17.
Cc1c(C(=O)Nc2nc(-c3ccccn3)cs2)oc2ccccc12 was read as CSC inhib 109*, Bfl-1 A1 inh -1, Beta cell apopt 84*, Mdm2-MdmX inh 67*, Mdm2-MdmX conf 64* and Full FLuc ctr 47*.
`Cc1ccc2oc(-c3ccc(NC(=O)c4ccncc4)cc3O)nc2c1` gave CSC inhib 1, Bfl-1 A1 inh 1, aSyn UTR inh -49, Beta cell apopt 0 and Mdm2-MdmX inh -55.
COc1ccc(N2CCN(C(=O)COC(=O)c3cccc(S(=O)(=O)Nc4cccc(C)c4)c3)CC2)cc1 was read as CSC inhib -19, Bfl-1 A1 inh 0, aSyn UTR inh -2, Beta cell apopt 4 and Mdm2-MdmX inh 29.
`O=C1c2ccc(Cl)cc2S(=O)(=O)c2cccc(C(=O)N3CCC(Cc4ccccc4)CC3)c21` gave CSC inhib 123*, Bfl-1 A1 inh 0, Beta cell apopt 3, Mdm2-MdmX inh 68* and Mdm2-MdmX conf -3.
For Cc1cc(C(=O)Nc2nncs2)oc1C the results were CSC inhib -6, Bfl-1 A1 inh -2, aSyn UTR inh -39, Beta cell apopt -2 and Mdm2-MdmX inh 10.
`CC[C@H](C)[C@@H](CN[C@H](C)CNC)NCCC(c1ccccc1)c1ccccc1` gave CSC inhib 22, Bfl-1 A1 inh 0, aSyn UTR inh -44, Beta cell apopt -7, Mdm2-MdmX inh 99*, Mdm2-MdmX conf 93* and Full FLuc ctr 4.
Screening CN(C(=O)CSc1nnc(Cc2cccs2)n1C1CC1)C1CCS(=O)(=O)C1 (stereo not drawn) returned Mdm2-MdmX inh 8.
